In assay [1] the test system is Zika virus NS2B-NS3 protease. In words: Primary screen GU AMC qHTS for Zika virus inhibitors (AID 1347154).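 Further: 0% = no-inhibitor control and -100% = no-enzyme control; nearly all actives have a fitted effect of over 70% in size.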 The method, boiled down:
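Unlinked Zika NS2B hydrophilic domain/NS3 protease domain noncovalent complex (25 nM final) in 10 mM Tris-HCl pH 8.0, 0.01% Tween 20, with AMC peptide substrate. Fluorescence (ex 340, em 450 nm) change over 15 min, room temperature; percent inhibition fitted to 4-parameter Hill equation.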
For orientation: Quantitative high-throughput screening tests each substance at several concentrations.

Assay [2] deals with Zika virus NS2B-NS3 protease (unlinked complex). In words: Primary screen GU Rhodamine qHTS for Zika virus inhibitors: Unlinked NS2B-NS3 protease assay (AID 1347159). Further: nearly all actives have a fitted effect of over 60% in size. Further: potency means the concentration at half of the fitted maximal effect. On activity change, negative = inhibition: on the % scale 0 is the no-effect control and ±100 the full control effect. The method, boiled down: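 Unlinked NS2B/NS3, 25 nM; Rhod110 peptide, 1.5 microM; compounds, up to 114 microM. Reaction run 15 min at RT in 10 mM Tris-HCl pH 8.0, 0.01% Tween 20; kinetic fluorescence change fitted with a 4-parameter Hill model.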

Assay [3] deals with Zika virus NS2B-NS3 protease (linked construct). Put plainly: Primary screen NINDS Rhodamine qHTS for Zika virus inhibitors (AID 1347160). Further: nearly all actives have a fitted effect of over 55% in size. On activity change, negative = inhibition: on the % scale 0 is the no-effect control and ±100 the full control effect. The method, boiled down: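 Single-chain NS2B-NS3 protease, 25 nM, pH 8.0; compounds preincubated 15 min. Activity: Rhodamine110 release from 1.5 microM substrate over 15 min, room temperature, data fitted to 4-parameter Hill.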
Assay [4] can be described thus: Confirmatory screen GU Rhodamine qHTS for Zika virus inhibitors qHTS (AID 1347157). Further: potency means the concentration at half of the fitted maximal effect; nearly all actives have a fitted effect of over 70% in size. The note with it: purified enzyme assay, Rhodamine110 substrate fluorescence, 15 min. The method in brief:
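Enzyme 25 nM in Tris-HCl pH 8.0 + 0.01% Tween 20; compounds up to 114 microM, 15 min RT dark; + Rhod110 substrate 1.5 microM; read t0 and 15 min; delta fluorescence → % inhibition → 4-parameter Hill fit.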

Assay [5] in a line: Confirmatory screen NINDS Rhodamine qHTS for Zika virus inhibitors (AID 1347161). Further: potency means the concentration at half of the fitted maximal effect; nearly all actives have a fitted effect of over 60% in size. The settings on record: purified enzyme assay, Rhodamine110 substrate fluorescence, 15 min. The method, boiled down: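 Purified NS2B-NS3 protease with the NS2B hydrophilic domain joined by a flexible linker (25 nM) in 10 mM Tris-HCl pH 8.0, 0.01% Tween 20, preincubated 15 min at RT with compound; Rhodamine110 peptide substrate 1.5 µM; fluorescence change over 15 min; 4-parameter Hill fit.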

Records with an inconclusive call do not appear. Values without a mark were called inactive. Calls of active or inactive are those of the source. The call rests on the fitted dose curve; in most records, active means well fitted curve in the direction sought with a large enough effect; inconclusive means small, poorly fitted or top-dose-only effect, or another doubt; inactive means no such curve, though single readings can be large; an effect the other way counts as inactive or inconclusive.

As to `CCOc1nc2cccc(C(=O)O)c2n1Cc1ccc(-c2ccccc2-c2nn[nH]n2)cc1`, the Potency result in assay [1], in assay [2] and in assay [3] was “inactive” throughout.
Take `CC(C)(C)C(=O)C(Oc1ccc(Cl)cc1)n1ccnc1` (configuration not stated): the Potency entry in assay [1], in assay [2] and in assay [3] was “inactive” throughout.
In the case of `O=S(=O)(O)NC1CCCCC1`, in assay [1], the Potency result is “inactive”.
`Cc1cccc(Nc2cc(Cl)nc(SCC(=O)O)n2)c1C`: the Potency entry in assay [1] and in assay [2] was “inactive” in each case.
As to `COc1ccc2c(c1)C(=O)N(CCc1ccc(S(=O)(=O)NC(=O)NC3CCCCC3)cc1)C(=O)C2(C)C`, the Potency in assay [4] is 27.8 µM (active); in assay [5], 31.2 µM (active). Besides, the Potency result in assay [2] was “inactive”.
As to `CCN(CC)CCSC(=O)C(c1ccccc1)c1ccccc1`, the Potency entry in assay [1] was “inactive”.
In the case of `O=C(O)[C@H](O)c1ccccc1`, the Potency entry in assay [1] was “inactive”.
`C[C@H]1O[C@H](O[C@H]2[C@H](O)[C@@H](O)[C@@H](O[C@H]3[C@H](O)[C@@H](O)[C@H](O)O[C@@H]3CO)O[C@@H]2CO)[C@H](O)[C@@H](O)[C@@H]1N[C@H]1C=C(CO)[C@@H](O)[C@H](O)[C@H]1O`: in assay [1], the Potency result was “inactive”.
Still for that read-out and setting: with `O=C1O[C@H]([C@@H](O)CO)C(O)=C1O` the entry was “inactive”.
For `Cc1ccc2nc(N)[nH]c(=O)c2c1Sc1ccncc1`, the Potency result in assay [1], in assay [2] and in assay [3] was “inactive” throughout.
With `CC(=O)O[C@@]12CO[C@@H]1C[C@H](O)[C@@]1(C)C(=O)[C@H](O)C3=C(C)[C@@H](OC(=O)[C@H](O)[C@@H](NC(=O)OC(C)(C)C)c4ccccc4)C[C@@](O)([C@@H](OC(=O)c4ccccc4)[C@H]21)C3(C)C`, in assay [1], the Potency entry is “inactive”.
Consider `CN1CCOC(c2ccccc2)c2ccccc2C1` (configuration not stated), for which the Potency entry in assay [1], in assay [2] and in assay [3] was “inactive” each time.
As to `CCOC(CN1CCN(CC(C)C(=O)c2ccccc2)CC1)c1ccccc1` (configuration not stated), the Potency result in assay [1], in assay [2] and in assay [3] was “inactive” throughout.
With `CCOc1ccc2ccccc2c1C(=O)N[C@@H]1C(=O)N2[C@@H]1SC(C)(C)[C@@H]2C(=O)O`, the Potency result in assay [1], in assay [2] and in assay [3] was “inactive” each time.
For the compound `O=C(O)CN1C(=O)c2cccc3cccc(c23)C1=O`, the Potency result in assay [1] was “inactive”.
As for `C[C@]12CC[C@@H]3c4ccc(O)cc4CC[C@H]3[C@@H]1CC[C@@H]2OC(=O)CCC1CCCC1`, in assay [2], the Potency is 20 µM (active).
Regarding `COc1ccc2cc1Oc1ccc(cc1)C[C@H]1c3c(cc4c(c3Oc3cc5c(cc3OC)CCN(C)[C@@H]5C2)OCO4)CCN1C`, the Potency entry in assay [1], in assay [2] and in assay [3] was “inactive” throughout.
With `CS(=O)(=O)c1ccc([C@@H](O)[C@@H](CF)NC(=O)C(Cl)Cl)cc1`, the Potency result in assay [1], in assay [2] and in assay [3] was “inactive” each time.
As for `O=c1[nH]cnc2c1ncn2[C@@H]1O[C@H](CO)[C@@H](O)[C@H]1O`, the Potency entry in assay [1], in assay [2] and in assay [3] was “inactive” each time.
Regarding `CCOC(=O)[C@H](CCc1ccccc1)N[C@@H](C)C(=O)N1C(=O)N(C)C[C@H]1C(=O)O`, the Potency entry in assay [1] and in assay [3] was “inactive” in each case.
On to `CCCCOc1cc(C(=O)OCCN(CC)CC)ccc1N`, for which the Potency entry in assay [1], in assay [2] and in assay [3] was “inactive” in each case.
For the compound `Nc1ccc(S(=O)(=O)Nc2nccs2)cc1`, the Potency entry in assay [1] and in assay [3] was “inactive” each time.
Regarding `Nc1nc2c(ncn2CCC(CO)CO)c(=O)[nH]1`, the Potency result in assay [1], in assay [2] and in assay [3] was “inactive” each time.
As to `C[C@@H]1CN(c2c(F)c(F)c3c(=O)c(C(=O)O)cn(C4CC4)c3c2F)C[C@H](C)N1`, the activity change, negative = inhibition in assay [2] was -12.9% [at 19.1 µM]. For the same compound, the outcome in assay [3] was “inactive [at 10.7 µM]”.
